# Data published in PubChem BioAssay.
# Activity calls are given as the source filed them.
# Columns and labels:
# [1] = optical density shifts of acrAB sulA E. coli – strain DRC41, OD650, 48 h, E. coli filamentation inducer project, primary screen (AID 1152); conditions: higher = more signal, called active from +8 up or from −8 down;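 also: E. coli MC1000 strain DRC41 lacking acrAB efflux pump and sulA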
# [2] = probe aLefty1 binding on compound microarray – biochemical, small-molecule microarray, 635/667 nm fluorescence, primary screen (AID 1153); conditions: higher = more signal;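 also: score merges spot fluorescence with signal-to-noise ratio from the scanned slide images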
# [3] = plasmodial surface anion channel blockers, osmotic lysis – cell-based, P. falciparum Indochina, OD700, 1 h, primary screen (AID 1154); conditions: P. falciparum Indochina infected RBC osmotic lysis, higher = more signal, called active from +8 up or from −8 down
# [4] = plasmodial surface anion channel blockers, osmotic lysis – cell-based, P. falciparum Indochina, OD700, 2 h, primary screen (AID 1155);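 also: lysis reports solute entry through the parasite surface anion channel PSAC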; conditions: P. falciparum Indochina infected erythrocytes, higher = more signal, called active from +8 up or from −8 down
# [5] = changes in parasitized red cell lysis, either direction – P. falciparum Indochina, OD700, 3 h, PSAC antagonist project, primary screen (AID 1156); conditions: P. falciparum-infected erythrocytes, osmotic lysis, higher = more signal, called active from +8 up or from −8 down
# [6] = plasmodial surface anion channel blockers, osmotic lysis – cell-based, P. falciparum Indochina, OD700, 18 h, primary screen (AID 1157); conditions: P. falciparum Indochina infected erythrocytes, osmotic lysis OD700, 18 h; higher = more signal, called active from +8 up or from −8 down
# [7] = S6 kinase pathway phospho-S6 level changes – cell-based, A549, cytoblot, luminescence, serum-stimulated, primary screen (AID 1158); conditions: 5 h, higher = more signal;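 also: serum-stimulated A549 lung adenocarcinoma cells; signal is phosphorylated S6 detected by cytoblot immunostaining with HRP secondary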
# [8] = target: NADPH oxidase 2 (Homo sapiens) (UniProt P04839); assay: compounds shifting NOX2 Amplex Red fluorescence – cell-based, HEK293-NOX2, PMA-stimulated, NOX inhibitor project, primary screen (AID 1159); conditions: 45 min, higher = more signal, called active from +8 up or from −8 down; also: test concentration not given here
# [9] = target: NADPH oxidase 4 (Homo sapiens) (UniProt Q9NPH5); assay: compounds shifting NOX4 Amplex Red fluorescence – cell-based, HEK293-NOX4, tetracycline-induced, NOX inhibitor project, primary screen (AID 1160); conditions: HEK293-NOX4, Amplex Red H2O2 fluorescence, 45 min; higher = more signal, called active from +8 up or from −8 down
# [10] = target: NADPH oxidase 5 (Homo sapiens) (UniProt Q96PH1); assay: compounds shifting NOX5 Amplex Red fluorescence – cell-based, HEK293-NOX5, NOX inhibitor project, primary screen (AID 1161); conditions: HEK293-NOX5, ionomycin, 45 min, higher = more signal
# [11] = compound effects on lung adenocarcinoma cell viability – A549, calcein-AM fluorescence, 48 h, basal, profiling panel (AID 1162); conditions: higher = more signal; also: test concentration not given here
# [12] = compound effects on differentiated 3T3-L1 adipocyte viability – cell-based, 3T3-L1 adipocytes, calcein-AM fluorescence, 48 h, basal, profiling panel (AID 1163); conditions: 3T3-L1 adipocytes viability, higher = more signal; also: test concentration not given here
# [13] = compound effects on hepatocellular carcinoma cell viability – HepG2, calcein-AM fluorescence, 48 h, basal, profiling panel (AID 1164); conditions: higher = more signal; also: test concentration not given here
# [14] = compound effects on multiple myeloma cell viability – MM1S, calcein-AM fluorescence, 48 h, basal, profiling panel (AID 1165); conditions: higher = more signal; also: test concentration not given here
# [15] = calcein-AM signal in unstimulated myeloma cells – cell-based, calcein-AM fluorescence, 48 h, PK04 Diversity Set, profiling panel (AID 1166); conditions: RPMI8226 myeloma viability, higher = more signal;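 also: cells grown under basal conditions without added stimulus; test concentration not given here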
# [16] = JC-1 mitochondrial signal, unstimulated HepG2 cells – cell-based, JC-1 fluorescence, 24 h, 100 nL compound, profiling panel (AID 1167); conditions: HepG2 mitochondrial potential, higher = more signal; also: test concentration not given here
# [17] = JC-1 mitochondrial signal, unstimulated adipocytes – cell-based, JC-1 fluorescence, 3T3-L1 adipocytes, 24 h, 100 nL compound, profiling panel (AID 1168); conditions: JC-1 mitochondrial fluorescence, higher = more signal, called active from +8 up or from −8 down; also: test concentration not given here
# [18] = JC-1 mitochondrial signal, unstimulated myeloma cells – cell-based, JC-1 fluorescence, RPMI8226, 24 h, 100 nL compound, profiling panel (AID 1169); conditions: JC-1 mitochondrial potential fluorescence, higher = more signal; also: test concentration not given here
# [19] = JC-1 mitochondrial signal, unstimulated MM1S myeloma – cell-based, JC-1 fluorescence, 24 h, 100 nL compound, profiling panel (AID 1170); conditions: MM1S mitochondrial potential, higher = more signal; also: test concentration not given here
# [20] = resazurin metabolic signal in A549 cells – cell-based, resazurin fluorescence, 24 h, PK04 Diversity Set, profiling panel (AID 1171); conditions: A549 viability, higher = more signal, called active from +8 up or from −8 down; also: test concentration not given here
# Chain of NADPH oxidase 5 (Homo sapiens) (Q96PH1 whole entry, looked up): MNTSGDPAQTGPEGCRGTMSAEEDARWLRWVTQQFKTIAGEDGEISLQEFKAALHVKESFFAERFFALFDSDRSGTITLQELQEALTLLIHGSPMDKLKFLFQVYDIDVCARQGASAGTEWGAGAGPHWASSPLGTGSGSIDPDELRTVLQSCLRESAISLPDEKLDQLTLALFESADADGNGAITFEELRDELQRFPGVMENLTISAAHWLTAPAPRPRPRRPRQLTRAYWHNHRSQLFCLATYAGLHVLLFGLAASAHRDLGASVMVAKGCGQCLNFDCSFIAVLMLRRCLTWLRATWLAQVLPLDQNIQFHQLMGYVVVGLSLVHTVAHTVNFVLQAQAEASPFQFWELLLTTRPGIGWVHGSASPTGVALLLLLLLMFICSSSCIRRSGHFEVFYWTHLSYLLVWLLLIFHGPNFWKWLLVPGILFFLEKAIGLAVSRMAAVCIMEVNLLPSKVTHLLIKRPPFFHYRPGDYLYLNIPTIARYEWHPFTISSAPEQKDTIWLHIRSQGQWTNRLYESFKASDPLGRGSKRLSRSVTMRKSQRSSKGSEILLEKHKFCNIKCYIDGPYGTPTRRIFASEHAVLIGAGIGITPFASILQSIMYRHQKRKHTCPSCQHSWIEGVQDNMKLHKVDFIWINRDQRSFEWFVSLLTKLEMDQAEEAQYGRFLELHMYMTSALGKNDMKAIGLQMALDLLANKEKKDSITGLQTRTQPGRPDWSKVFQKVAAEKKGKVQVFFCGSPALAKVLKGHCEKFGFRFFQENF
# Chain of NADPH oxidase 4 (Homo sapiens) (Q9NPH5 whole entry, looked up): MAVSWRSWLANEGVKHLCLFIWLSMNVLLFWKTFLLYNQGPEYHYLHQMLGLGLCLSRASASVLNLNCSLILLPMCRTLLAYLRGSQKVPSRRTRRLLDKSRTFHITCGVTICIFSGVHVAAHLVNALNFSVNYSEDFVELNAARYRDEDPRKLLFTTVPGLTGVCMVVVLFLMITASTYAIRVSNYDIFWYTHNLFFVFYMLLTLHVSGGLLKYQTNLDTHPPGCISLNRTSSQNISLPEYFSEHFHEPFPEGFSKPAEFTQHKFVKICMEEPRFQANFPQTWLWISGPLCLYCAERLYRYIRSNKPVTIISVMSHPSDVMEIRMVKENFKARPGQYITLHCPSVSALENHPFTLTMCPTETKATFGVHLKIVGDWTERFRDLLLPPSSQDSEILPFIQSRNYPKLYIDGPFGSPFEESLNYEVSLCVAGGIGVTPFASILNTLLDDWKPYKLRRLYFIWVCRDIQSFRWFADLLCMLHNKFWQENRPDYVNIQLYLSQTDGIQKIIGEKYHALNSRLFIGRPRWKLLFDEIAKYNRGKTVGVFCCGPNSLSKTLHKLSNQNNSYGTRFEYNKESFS
# Chain of NADPH oxidase 2 (Homo sapiens) (P04839 whole entry, looked up): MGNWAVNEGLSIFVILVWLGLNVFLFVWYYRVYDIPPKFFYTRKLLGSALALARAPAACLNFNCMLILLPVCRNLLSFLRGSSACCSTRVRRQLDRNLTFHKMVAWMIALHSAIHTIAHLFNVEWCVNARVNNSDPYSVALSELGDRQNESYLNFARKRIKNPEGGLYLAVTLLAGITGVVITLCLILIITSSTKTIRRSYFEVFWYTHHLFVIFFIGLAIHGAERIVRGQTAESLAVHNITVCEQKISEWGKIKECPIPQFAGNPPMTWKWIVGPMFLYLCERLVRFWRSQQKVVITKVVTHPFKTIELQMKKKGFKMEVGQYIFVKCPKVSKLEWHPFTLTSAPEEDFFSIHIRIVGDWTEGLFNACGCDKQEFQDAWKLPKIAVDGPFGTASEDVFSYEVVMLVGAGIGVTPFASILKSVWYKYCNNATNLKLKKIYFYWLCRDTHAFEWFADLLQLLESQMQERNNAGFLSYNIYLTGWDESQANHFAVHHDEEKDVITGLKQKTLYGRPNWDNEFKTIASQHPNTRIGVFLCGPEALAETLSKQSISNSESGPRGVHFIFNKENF
SMILES,z-score [1],composite z-score [2],z-score [3],z-score [4],z-score [5],z-score [6],z-score [7],z-score [8],z-score [9],z-score [10],z-score [11],z-score [12],z-score [13],z-score [14],z-score [15],z-score [16],z-score [17],z-score [18],z-score [19],z-score [20]
Cc1cc2c(nc1C)CCCCN2CC(C)ON=C1[C@H]2CCn3c(=O)n(-c4ccccc4)c(=O)n3[C@H]2[C@H](O)[C@@H]2O[C@H]12 (stereo not given in full),1.03 (inactive),-0.0536,0.683 (inactive),0.0165 (inactive),0.417 (inactive),0.122 (inactive),0.0162,-1.86 (inactive),-0.0659 (inactive),0.168,-0.333,-0.0663,0.305,-0.767,-1.21,-0.439,-0.521 (inactive),0.407,-0.974,-1.53 (inactive)
O=C1C=C[C@@H](O)[C@@H]2[C@@H]3C(=O)N(C[C@@H]4CCCO4)C(=O)[C@@H]3CC[C@@H]12,0.0413 (inactive),0.0313,1.08 (inactive),0.979 (inactive),-0.0029 (inactive),0.281 (inactive),-0.382,1.71 (inactive),-0.0876 (inactive),0.283,-0.663,0.316,0.324,-0.121,0.757,1.09,0.0236 (inactive),-0.643,0.744,-0.379 (inactive)
CC(C)CCN1CCc2nc(COc3ccccc3)c3c(c2C1)CO[C@@H](C)C3,-0.152 (inactive),0.0768,3.22 (inactive),0.326 (inactive),0.331 (inactive),0.101 (inactive),-0.356,1.2 (inactive),0.131 (inactive),0.242,-0.304,-0.225,0.665,0.246,-0.396,1.66,-0.000112 (inactive),-0.724,1.09,-0.0622 (inactive)
COC(=O)CC=C[C@@H](C)[C@@H](C=NO[C@@H]1O[C@H](COC(C)=O)[C@@H](OC(C)=O)[C@H](OC(C)=O)[C@H]1OC(C)=O)OC,-0.477 (inactive),0.142,0.683 (inactive),0.547 (inactive),-0.193 (inactive),0.416 (inactive),-0.474,1.26 (inactive),0.729 (inactive),0.688,-0.999,-0.351,0.2,-0.171,0.418,-0.699,-1.19 (inactive),0.128,-0.0985,1 (inactive)
Cn1c(=O)n2n(c1=O)[C@H]1[C@H](O)[C@@H]3O[C@@H]3C(=NOCc3ccccc3)[C@H]1CC2,-0.022 (inactive),-0.0501,-0.347 (inactive),0.0184 (inactive),-0.432 (inactive),0.206 (inactive),-0.807,0.265 (inactive),0.456 (inactive),0.632,0.102,-0.48,0.316,0.0846,-0.548,-0.141,-0.383 (inactive),-0.0104,-0.338,-0.508 (inactive)
CC(C)=CCCC(C)=CCON=C1C[C@@H](O)[C@@H](O)[C@@H]2[C@@H]3C(=O)N(c4ccc(F)cc4F)C(=O)[C@@H]3CC[C@@H]12,0.217 (inactive),0.0999,4.44 (inactive),1.21 (inactive),2.06 (inactive),1.07 (inactive),-0.718,-0.333 (inactive),-0.0951 (inactive),0.0854,-1.34,0.425,-0.354,-0.586,-1.47,0.208,-1.28 (inactive),-0.163,-0.356,-0.179 (inactive)
CO[C@@H]1COC(=O)[C@H](CCSC)NC(=O)CC=C[C@@H](C)COC(=O)CCC[C@H]1C,0.337 (inactive),0.729,19.7 (active),3.14 (inactive),2.07 (inactive),1.18 (inactive),0.016,-1.12 (inactive),0.369 (inactive),-0.918,0.471,-0.304,-0.764,-0.38,-0.687,1.95,-0.688 (inactive),-0.194,-0.0804,0.977 (inactive)
C[C@@H](ON=C1[C@H]2CCn3c(=O)n(-c4ccccc4)c(=O)n3[C@H]2[C@H](O)[C@@H]2O[C@H]12)c1cn([C@@H]2COC[C@H]2O)nn1,-0.212 (inactive),-0.255,0.595 (inactive),0.277 (inactive),0.0251 (inactive),0.122 (inactive),-0.574,-0.183 (inactive),-0.242 (inactive),-0.461,0.0219,-0.15,0.373,-0.289,-0.292,-0.377,-1.84 (inactive),-0.0731,-0.696,0.0264 (inactive)
CC(C)(C)N1C(=O)[C@H]2[C@H]3[C@H](O)[C@H](O)CC(=NOCc4ccccc4)[C@H]3CC[C@H]2C1=O,0.254 (inactive),0.57,4.05 (inactive),0.54 (inactive),-0.408 (inactive),0.133 (inactive),-0.371,-0.147 (inactive),0.991 (inactive),0.765,0.156,-0.503,-1.11,0.166,-0.946,-0.736,0.536 (inactive),-0.492,0.0361,0.727 (inactive)
